# Shown are actives, neighbours in structure and some others; about 7.4% of the full set was active somewhere.
# SNCA viab count – GF-AFC viability counterscreen for inhibitors of alpha-synuclein gene (SNCA) expression; HEK-293-SNCA-luc viability, GF-AFC fluorescence, 24 h; hit rate 0.12% among 150,000; Potency, µM (series often up to 57.1 µM), for inactives: at the highest dose activity change, negative = cytotoxicity, usual class: cytotoxic;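 note: 0% = DMSO-treated cells and -100% = medium-only wells without cells; nearly all actives have a fitted effect of over 30% in size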
#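 HEK-293-SNCA-luc cells (1500/well) plated 24 h, then exposed 24 h to a dilution series; GF-AFC added 30 min at 37C, fluorescence 405/540 nm; normalised to medium-only and DMSO wells, Hill fit.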
# HEK cytotox – Cytotoxic Profiling in HEK 293 Cell Line of Diverse Libraries Using Quantitative High-Throughput Screening; HEK 293 viability, ATP luminescence (CellTiter-Glo), 48-72 h; Potency, µM (titrated, usually from 115 µM), without a hit: top-dose activity change, negative = cytotoxicity, actives largely listed as inhibitors; hit rate 6.6% among 94,000; note: nearly all actives have a fitted effect of over 60% in size
#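 HEK 293 seeded at 250 cells/well receive compound via pintool. After 48 or 72 hr at 37 degree Celsius, 5% CO2 and 95% humidity, CellTiter-Glo is dispensed and luminescence read following 10 min at room temperature.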
# NIH3T3 tox – Cytotoxic Profiling in NIH 3T3 Cell Line of Diverse Libraries Using Quantitative High-Throughput Screening. NIH 3T3 viability, CellTiter-Glo ATP luminescence, 48-72 h. Potency, µM (top dose mostly 96.7 µM), for the others: at the highest dose activity change, negative = cytotoxicity, hits mostly inhibitors. hit rate 4.3% among 94,000. AID 1345082, 2018; note: nearly all actives have a fitted effect of over 55% in size
#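 NIH 3T3 cells at 400 cells/well received 23 nL of compound by pintool and were incubated 48 or 72 h at 37 °C. Viability was read as ATP-coupled CellTiter-Glo luminescence.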
# SNCA expr inh – Primary qHTS assay for inhibitors of alpha-synuclein gene (SNCA) expression | hit rate 0.17% among 140,000 | Potency, µM (series often up to 57.2 µM), for the others: at the highest dose activity change, negative = inhibition, usual class: inhibitors | HEK-293 SNCA-luciferase knock-in, luminescence, 24 h;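 note: plate controls were DMSO cells for no effect and cell-free wells for full effect; nearly all actives have a fitted effect of over 45% in size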
# hNpr1 antagonist – Natriuretic polypeptide receptor (hNpr1) antagonism - Primary qHTS. hit rate 1.6% among 76,000. Atrial natriuretic peptide receptor 1 (Homo sapiens), P16066. Potency, µM (doses to about 46.3 µM), for inactives: at the highest dose activity change, negative = inhibition, hits mostly inhibitors. HEK293 hNpr1 GloSensor cGMP, ANP-stimulated luminescence; calls by dose curve; note: nearly all actives have a fitted effect of over 60% in size
#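 Compound pre-incubated 30 min at room temperature on GloSensor-loaded HEK293 cells stably carrying hNpr1 and the pGS-40F cGMP biosensor. Stimulation uses hNppA at 0.1 nM final; luminescence is taken at baseline and 20 min post-agonist.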
# FLuc inh – Firefly luciferase inhibition profiling of diverse chemical library using quantitative high-throughput screening; Luciferin 4-monooxygenase (Photinus pyralis), P08659; purified P. pyralis luciferase, luminescence, biochemical; Potency, µM (titrated, usually from 115 µM), actives largely listed as inhibitors; hit rate 2.5% among 76,000; AID 1347043, 2019; note: nearly all actives have a fitted effect of over 65% in size
# Target sequence (P08659 whole entry, looked up): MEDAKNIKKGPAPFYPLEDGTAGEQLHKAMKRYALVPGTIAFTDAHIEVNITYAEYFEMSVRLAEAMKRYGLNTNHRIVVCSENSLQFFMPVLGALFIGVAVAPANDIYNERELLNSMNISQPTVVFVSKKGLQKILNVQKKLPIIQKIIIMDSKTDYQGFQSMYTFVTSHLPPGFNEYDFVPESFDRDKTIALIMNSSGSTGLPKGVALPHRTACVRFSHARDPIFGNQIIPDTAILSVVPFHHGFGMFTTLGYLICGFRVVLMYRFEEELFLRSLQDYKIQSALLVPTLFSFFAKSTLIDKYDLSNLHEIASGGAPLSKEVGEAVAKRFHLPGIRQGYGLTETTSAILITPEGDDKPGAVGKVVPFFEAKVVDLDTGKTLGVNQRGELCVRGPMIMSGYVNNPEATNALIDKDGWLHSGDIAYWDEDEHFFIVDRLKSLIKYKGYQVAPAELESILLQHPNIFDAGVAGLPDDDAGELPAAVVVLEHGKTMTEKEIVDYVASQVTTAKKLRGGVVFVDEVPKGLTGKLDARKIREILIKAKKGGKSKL
#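 Biochemical qHTS: compound (6-point titration) added to 10uM D-luciferin plus 10uM ATP in Tris acetate pH 7.5 buffer with Mg, Tween-20 and BSA, then purified enzyme at 10nM; light output imaged.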
# Active calls of the source: *; i = inactive; ? = inconclusive; . = no result shown; ! = not active in a repeat; [ ] = another dose, or the depositor's remark. Unless noted, calls come from the whole dose curve; as a rule, active = well fitted curve in the direction sought with a large enough effect; inconclusive = small, poorly fitted or top-dose-only effect, or another doubt; inactive = no such curve, though single readings can be large; an effect the other way counts as inactive or inconclusive. Unless noted, % is set by controls: 0 for no effect and ±100 for the full control effect; potency is the fitted concentration of half-maximal effect.
SMILES,SNCA viab count,HEK cytotox,NIH3T3 tox,SNCA expr inh,hNpr1 antagonist,FLuc inh
O=C(c1cccc2[nH]ccc12)N1CCC(n2cc(-c3nc(-c4ccccc4)no3)nn2)CC1,-17%,28µM*,?,8%,?,i
O=C(c1nc(-c2ccc(Cl)cc2Cl)c2cnccn12)N1CCN(c2ncccn2)CC1,-1%,i,3%,-6%,.,.
COc1ccc(-n2c(=O)c(C(=O)N3CCC(c4ccccc4)CC3)nc3cccnc32)cc1,-6%,2%,-8%,-22%,.,.
COCC[C@]1(O)CCN(Cc2cc(F)ccc2-n2cccn2)C[C@H]1C,-14%,?,2%,14%,-14%,i
O=C(NCc1cccs1)c1nc2sccn2c1-c1cccnc1,-9%[87.6 µM],-30%[172 µM],?,34%[87.6 µM],.,.
CN1CCC2(C1)CN(Cc1ccccc1)c1ccc(C(=O)NC3CCC3)cc12 (stereo not given),-5%[87.6 µM],?,79µM*,9%[87.6 µM],-4%[70.6 µM],i
Cn1ncc2c(C(=O)NCc3ccccn3)cc(-c3cccnc3)nc21,3%[87.6 µM],?,?,7%[87.6 µM],.,.
O=C(NC1CCCCCC1)c1cc(-c2ccc(Cl)cc2Cl)c2nncn2n1,-18%[12.5 µM],40µM*,?,-7%,.,.
CN(C)c1ccc2ncc(Nc3ccccc3)n2n1,4%[87.6 µM],112µM*,?,39%[87.6 µM],-19%[70.6 µM],?
Cc1ccc([S+](=O)([O-])N2CCc3nc(C(C)C)nc(-c4ccc(O)cc4)c3C2)cc1,?,?,-24%,-13%,.,.
COc1ccc(CNC(=O)C[C@@H]2CCNC[C@@H]2Cc2cc(-c3ccc(OC)cc3)on2)cc1,2%,40µM*,?,7%,-13%,i
O=C(c1cccnc1)N1CCCCCC1c1nnc(-c2ccccc2)o1 (stereo not given),-1%,-16%,-17%,66%,.,.
Cc1ccc(-c2ccccc2CN2CCC(C(=O)NCCc3ccccc3)CC2)cc1Cl,3%,40µM*!,25µM*,16%,.,.
Cc1nn(-c2ccc(C(F)(F)F)cc2)c(C)c1[C@@H]1C=C[C@@H](NC(=O)NC2CCCCC2)C1,1%,?,?,2%,-20%,i
CC1=C(C(=O)OC(C)C)C(c2ccccc2F)N2C(CC(=O)N3CCOCC3)=CSC2=N1 (stereo not given),-12%,-12%,-19%,5%,-26%,i
Cc1[nH]nc2ccc(-c3cncc(OC[C@@H](N)Cc4ccccc4)c3)cc12,9.5µM*!,.,.,0.17µM*,.,.
Fc1ccccc1-c1noc(N2CCCCC2)n1,-2%,?,?,-63%,10µM*,1.6µM*
O=C(COc1ccccc1)N1CCCCCC1c1nnc(-c2ccccc2)o1 (stereo not given),-7%,-10%,-15%,5%,.,.
COc1ccc(-c2nc(CC3CCN(C(=O)c4ccoc4)C3)no2)cc1 (stereo not given),-19%,?,?,-17%,.,.
CC(=O)N1CCC(N2CC[C@H](c3nc4ccc(F)cc4[nH]3)C2)CC1,0%[87.6 µM],-34%[172 µM],-6%[174 µM],57%[87.6 µM],-3%[70.6 µM],i
O=C(NCc1ccccn1)C1CN(C2CCCC2)C(=O)N1 (stereo not given),4%[12.5 µM],i,-2%[138 µM],8%[87.6 µM],.,.
O=C1CCN(CC(O)C(F)(F)F)c2ccc(F)cc2CN1Cc1ccco1 (stereo not given),.,-19%,?,.,.,.
Nc1nc(F)nc2c1ncn2[C@@H]1O[C@H](CO)[C@@H](O)[C@@H]1O,?,.,.,8.6µM*!,.,.
COc1cccc(OCC(=O)c2ccc3c(c2)N(CCCC(=O)NCc2ccccc2)C(=O)CO3)c1,-29%,?,40µM*,-21%,-2%,i
C[S+](=O)([O-])N1Cc2ccccc2CC2(CCN(CC3CCCC3)C2)C1 (stereo not given),-2%,-14%,i,12%,.,.
SMILES,SNCA viab count,HEK cytotox,NIH3T3 tox,SNCA expr inh,hNpr1 antagonist,FLuc inh
O=C(NCc1ccccc1)c1ccccc1OC1CN(Cc2cccc(C(F)(F)F)c2)C1,?,25µM*,13µM*,?,.,.
Cc1nn2c(c1-c1ccccc1Oc1ccccc1)N(C(=O)Cc1ccccc1)CCC2,-20%[87.6 µM],79µM*,?,-27%[87.6 µM],?,i
Cc1ccc(NC(=O)Cn2c(-c3ccccc3)nc(C)c(CCO)c2=O)cc1Cl,?,?,28µM*,?,-15%,i
c1ccc(CNc2cc3c(cn2)CN(Cc2cccnc2)CCN3)cc1,-29%[87.6 µM],-66%[172 µM],-68%[138 µM],81%[87.6 µM],-13%[70.6 µM],i
CN(C)C(=O)N1CCCC(C(=O)N2CCC3(CC2)CC(=O)Nc2ccccc2O3)C1 (stereo not given),5%,2%,-15%,-10%,.,.
COc1ccc(C(=O)N2CCC3(C2)C(=O)N(c2ccccc2)c2ccccc23)cc1 (stereo not given),-20%,?,-18%,21%,.,.
Cc1ccc(C2=NC3(CCN(C(=O)c4ccco4)CC3)ON2)cc1,1%,-24%,-16%,104%,-13%,28µM*
COCC(=O)N1CCC[C@@H]1C(=O)N1CCCC(c2nc3ccncc3[nH]2)C1 (stereo not given in full),-2%,1%,1%,-18%,.,.
O=C(c1ccccc1F)N1CCCC(C(=O)N2CCC(c3nc4ccncc4[nH]3)C2)C1 (stereo not given),15%,i,3%,-3%,.,.
COc1ccc(CN2CC(Oc3ccc(F)c(C)c3)C2)cc1,10%[87.6 µM],89µM*,?,0%[87.6 µM],-5%[70.6 µM],i
COc1cc(Nc2nc(-c3ccccc3F)no2)cc(OC)c1OC,1%,32µM*,?,314%,-13%,?
CC(C)CCN1CCOc2cc([S+](=O)([O-])Nc3nncs3)ccc2C1,1%[87.6 µM],-12%[172 µM],32µM*,8%[87.6 µM],0%[70.6 µM],i
COc1cc2c(cc1OC)CN(c1cc(C3CC(O)C3)ncn1)CC2 (stereo not given),3%,?,?,42%,?,?
COc1cccc(CNC(=O)C2CCc3nnc(-c4cccc(C(F)(F)F)c4)n32)c1 (stereo not given),5%,?,-23%,13%,.,.
O=C(NCc1ccccc1)c1nc2cccnc2n(CCc2ccccc2)c1=O,4%[12.5 µM],?,?,?,.,.
